These results are taken from PubChem BioAssay (NCATS).

Results filed as inconclusive are left out. Activity calls are given as the source filed them. Unless noted, no rule for the calls is given here.

A short description of assay [1]: qHTS profiling for inhibitors of Plasmodium falciparum (DD2) proliferation (AID 743323). The following applies: lower = more inhibition; at 28.7 µM (top of the series) unless noted. In short, it runs like this:
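1536-well qHTS; infected RBCs 0.3% parasitemia/2.5% Hct final; cpd 72 h 37 C 5% CO2; lysis buffer + SYBR Green I, o/n RT dark; FI 485/535; norm. to 0.29 uM artemisinin and DMSO, plate-stack corrected.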
For orientation: qHTS replaces the single test concentration by a dilution series.

Assay [2] in a line: qHTS profiling for inhibitors of Plasmodium falciparum (HB3) proliferation (AID 743324; active = well fitted curve in the direction sought with a large enough effect; an effect the other way counts as inactive or inconclusive;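 also: 100% = DMSO vehicle wells and 0% = artemisinin-treated control wells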). The following applies: Plasmodium falciparum HB3 blood-stage proliferation; at 28.7 µM (top of the series) unless noted. A digest of the protocol: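 SYBR Green fluorescence (485 ex/535 em) of lysed cultures, incubated overnight at room temperature in the dark, quantifies parasite DNA. Infected erythrocytes at 0.3% parasitemia and 2.5% hematocrit were exposed 72 h; values normalized to DMSO and 0.29 uM artemisinin controls.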

Assay [3] in a line: qHTS profiling of the MIPE4 collection as inhibitors of Plasmodium falciparum (3D7) proliferation (AID 743344).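 Also: scaled between DMSO vehicle wells and 0.29 µM artemisinin as full inhibition.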 The following applies: P. falciparum 3D7 in erythrocytes, SYBR Green DNA fluorescence, 72 h; at 28.5 µM (top of the series) unless noted. A digest of the protocol: (§1)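 Parasite DNA was quantified by SYBR Green I fluorescence (ex 485, em 535 nm) after overnight lysis in saponin/Triton buffer at room temperature. Cultures at 0.3% parasitemia and 2.5% hematocrit were first exposed to compound for 72 h at 37 C; signals were normalised to artemisinin (0.29 uM) and vehicle wells.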

Assay [4] can be described thus: qHTS profiling of the MIPE4 collection as inhibitors of Plasmodium falciparum (DD2) proliferation (AID 743345). The following applies: P. falciparum Dd2 in erythrocytes, SYBR Green DNA, 72 h; at 28.5 µM (top of the series) unless noted. In short, it runs like this:
as §1

Assay [5] can be described thus: qHTS profiling of the MIPE4 collection as inhibitors of Plasmodium falciparum (DD2) proliferation (Rep 2) (AID 743346). The following applies: P. falciparum Dd2 in erythrocytes, SYBR Green DNA, 72 h; at 28.5 µM (top of the series) unless noted. In short, it runs like this:
as §1

A short description of assay [6]: qHTS profiling of the MIPE4 collection as inhibitors of Plasmodium falciparum (HB3) proliferation (AID 743347).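 Also: plate controls were DMSO vehicle wells for no effect and artemisinin wells for full effect.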 The following applies: P. falciparum HB3 in erythrocytes, SYBR Green DNA, 72 h; at 28.5 µM (top of the series) unless noted. In short, it runs like this: as §1
The nature of assay [7]: High-throughput drug toxicity screening in the BPDCN cell line Gen2.2 (AID 1224824).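 Also: cells exposed to compounds for 48 h before reading.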 The following applies: Gen2.2 BPDCN cells; at 45.8 µM (top of the series) unless noted. In short, it runs like this: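 Seed 500 exponentially growing Gen2.2 cells/well; add compounds by pin tool; incubate 48 h, 37 °C, 5% CO2; add CellTiter-Glo, 15 min RT; read luminescence. % activity vs DMSO (100%) and bortezomib (0%).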

Assay [8] in a line: High-throughput drug toxicity screening in the BPDCN cell line Cal-1 (AID 1224825). The following applies: Cal-1 BPDCN cell viability, qHTS; at 45.8 µM (top of the series) unless noted. A digest of the protocol:
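CellTiter-Glo luminescence after 48 h compound exposure; percent activity scaled with DMSO as 100% and bortezomib (9.2 uM final) as 0%. Cal-1 cells seeded at 500/well in RPMI, 10% FBS, no phenol red.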

Assay [9] is described as follows: qHTS assay for measurement of the activity of small molecule inhibitors on Zika virus induced Caspase-3 activity in human iPSC derived neural progenitor cells (hNPCs) (AID 1224857; active = well fitted curve in the direction sought with a large enough effect; an effect the other way counts as inactive or inconclusive; also: % of control where 0% means no effect; nearly all actives have a fitted effect of over 65% in size). A digest of the protocol:
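Zika virus (2 FFU/cell) infection of human iPSC-derived NPCs, 6 h, following 1 h compound preincubation. Read-out: Caspase-Glo 3/7 luminescence.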

Assay [10] can be described thus: qHTS assay for measurement of the activity of small molecule inhibitors on Zika virus induced Caspase-3 activity in human astrocytoma cells (AID 1224859; active = well fitted curve in the direction sought with a large enough effect; an effect the other way counts as inactive or inconclusive;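 also: plate controls were ZIKV-infected untreated cells for no effect and uninfected cells for full effect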). In short, it runs like this: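 Caspase activation in ZIKV-infected SNB-19 cells (2 FFU/cell, 6 h) measured by Caspase-Glo 3/7 luminescence after 30 min RT; compound pre-incubated 1 h; normalised to uninfected and infected controls.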

The nature of assay [11]: qHTS Screen of the MIPE 4.0 Collection Against Ewings Sarcoma (RDES) (AID 1259252; active = well fitted curve in the direction sought with a large enough effect; an effect the other way counts as inactive or inconclusive; also: nearly all actives have a fitted effect of over 35% in size; also: potency is read from the fitted curve at half-maximal effect). In short, it runs like this:
(§2)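 Dose series incubated 48 h with cells in RPMI plus 5% FBS, glutamine and penicillin/streptomycin; cell viability then quantified via CellTiter-Glo.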

A short description of assay [12]: qHTS Screen of the MIPE 4.0 Collection Against Ewings Sarcoma (EW8) (AID 1259255; active = well fitted curve in the direction sought with a large enough effect; an effect the other way counts as inactive or inconclusive; also: nearly all actives have a fitted effect of over 35% in size; also: potency is read from the fitted curve at half-maximal effect;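 as to viability: 100% = DMSO-treated cells and 0% = medium-only wells without cells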). In short, it runs like this:
as §2

The nature of assay [13]: qHTS Screen of the MIPE 4.0 Collection Against Ewings Sarcoma (TC32) (AID 1259256; active = well fitted curve in the direction sought with a large enough effect; an effect the other way counts as inactive or inconclusive; also: nearly all actives have a fitted effect of over 45% in size; also: potency is read from the fitted curve at half-maximal effect). In short, it runs like this: as §2
Assay [14] can be described thus: Identifying Small Molecule Inhibitors of Pancreatic Cancer Stem Cells (SN12C, Adherent) (AID 1259358; active = well fitted curve in the direction sought with a large enough effect; an effect the other way counts as inactive or inconclusive;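 also: cell survival measured after 48 h of compound exposure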; also: potency is read from the fitted curve at half-maximal effect). In short, it runs like this: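 Endpoint: ATP-based luminescence, 48 h drug exposure. Bortezomib at 9.2 uM final as full-kill control; DMSO vehicle as negative control; activity normalized between vehicle and cell-free wells.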
Assay [15] is described as follows: Identifying Small Molecule Inhibitors of Pancreatic Cancer Stem Cells (SN12C, Spheroid) (AID 1259360; active = well fitted curve in the direction sought with a large enough effect; an effect the other way counts as inactive or inconclusive; also: potency is read from the fitted curve at half-maximal effect;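 as to viability (% of control): 100% = DMSO-treated cells and 0% = wells without cells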). The following applies: Potency: SN12C spheroid viability. A digest of the protocol: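 Luminescent ATP readout (CellTiter-Glo) quantifies surviving cells after a 48 h drug incubation. Normalization uses DMSO wells as no inhibition and media-only wells as full inhibition; bortezomib served as positive control.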

Assay [16] is described as follows: qHTS Screen of the MIPE 4.0 Collection Against Ewings Sarcoma (TC71) (AID 1259253; active = well fitted curve in the direction sought with a large enough effect; an effect the other way counts as inactive or inconclusive; also: nearly all actives have a fitted effect of over 40% in size; also: potency is read from the fitted curve at half-maximal effect). A digest of the protocol: as §2

Regarding `COc1nc(C)cnc1NS(=O)(=O)c1cccnc1-c1ccc(-c2nnco2)cc1`, the activity, percent of control in assay [1] turned out to be 88%. Moreover, in assay [2], the remaining proliferation (% of control), lower = more inhibition was 91.9%. For the same compound, the parasite growth, % of DMSO control in assay [3] is 100%. Further, the parasite growth remaining, % of DMSO control (lower = more inhibition) in assay [4] is 100%. The parasite growth, % of control (lower = inhibition) in [5] was 74.5%. Further, the growth, % of control in assay [6] was 100%. For the same compound, in [7], the cell viability, % of control (lower = more cytotoxic) amounted to 379%. Besides, in assay [8], the viability (% of control) came to 142%. Moreover, the Potency entry in assay [9], in assay [10], in assay [11], in assay [12], in [13] and in [14] was “inactive” each time. For the same compound, in [15], the Potency result is “inactive”.

Consider `CCn1c(-c2nonc2N)nc2cncc(CNC3CCNCC3)c21`, for which the parasite growth remaining, % of DMSO control (lower = more inhibition) in assay [4] worked out at 89.6%. The compound also displayed a parasite growth, % of control (lower = inhibition) in assay [5] of 43.8%. The growth, % of control in assay [6] was 7.55%. Further, the cell viability, % of control (lower = more cytotoxic) in [7] worked out at 7.5%. The viability (% of control) in assay [8] is 56.5%. Besides, the Potency entry in [9], in [10] and in assay [16] was “inactive” in each case. Further, the Potency in assay [11] was 11.8 µM (active).

As to `COC(=O)Nc1ccc(-c2nc(N3CCOCC3)c3cnn(C4CCN(C(=O)OC)CC4)c3n2)cc1`, in assay [1], the activity, percent of control stood at 7.64%. The same compound showed a remaining proliferation (% of control), lower = more inhibition in assay [2] of 0.698%. Further, in assay [3], the parasite growth, % of DMSO control was determined as 11.1%. The parasite growth remaining, % of DMSO control (lower = more inhibition) in assay [4] was found to be 14.3%. The compound also had a parasite growth, % of control (lower = inhibition) in [5] of 27.4%. The same compound registered a growth, % of control in assay [6] of 7.52%. For the same compound, in [7], the cell viability, % of control (lower = more cytotoxic) amounted to 8.32%. Further, the viability (% of control) in assay [8] is 4.85%. For the same compound, the Potency result in [9] and in assay [10] was “inactive” throughout. The Potency in [11] was 0.0372 µM (active); in [12], 0.148 µM (active); in [14], 0.264 µM (active); in [15], 1.05 µM (active).

In turn, `OC1CCC(Nc2ncc3nc(Nc4c(F)cc(F)cc4F)n([C@@H]4CCOC4)c3n2)CC1` (stereo partly drawn) came in with a parasite growth, % of DMSO control in assay [3] of 38.4%. Further, the parasite growth remaining, % of DMSO control (lower = more inhibition) in assay [4] amounted to 84.7%. In addition, the parasite growth, % of control (lower = inhibition) in assay [5] came to 59.6%. In [6], this compound showed a growth, % of control of 43.4%. Further, the cell viability, % of control (lower = more cytotoxic) in assay [7] is 62.2%. Besides, the viability (% of control) in assay [8] was found to be 13.2%. In addition, the Potency entry in assay [9] and in assay [10] was “inactive” throughout. Besides, the Potency in assay [11] was 18.7 µM (active); in assay [12] it was 9.35 µM (active).

As to `CN1CC(=O)NC1=NC(=O)Nc1cccc(Cl)c1`, the parasite growth, % of DMSO control in assay [3] is 78.1%. Further, the parasite growth remaining, % of DMSO control (lower = more inhibition) in assay [4] came out at 83.9%. The compound further gave a parasite growth, % of control (lower = inhibition) in [5] of 23.4%. The compound also registered a growth, % of control in assay [6] of 98.8%. For the same compound, the cell viability, % of control (lower = more cytotoxic) in assay [7] was 3.29%. In [8], the viability (% of control) worked out at 31.9%. The Potency result in assay [9], in [10], in [11], in assay [12] and in [13] was “inactive” throughout.

As for `COc1cc2ncn(-c3cc(OCc4ccccc4S(C)(=O)=O)c(C#N)s3)c2cc1OC`, the parasite growth, % of DMSO control in [3] worked out at 76.2%. Further, the parasite growth remaining, % of DMSO control (lower = more inhibition) in [4] turned out to be 103%. The growth, % of control in assay [6] was 90.8%. For the same compound, the cell viability, % of control (lower = more cytotoxic) in assay [7] amounted to 146%. Further, in assay [8], the viability (% of control) was 95.9%. Moreover, the Potency entry in assay [9] and in assay [10] was “inactive” in each case. Also, the results for the Potency in assay [11] and in assay [16] were 16.6 µM (active) and 3.32 µM (active), respectively.

Regarding `C[C@@]1(c2cc(-c3cncnc3)c(F)cc2F)CCSC(N)=N1`, in assay [3], the parasite growth, % of DMSO control came out at 28.5%. Besides, the parasite growth remaining, % of DMSO control (lower = more inhibition) in assay [4] was 44.7%. In [5], this compound registered a parasite growth, % of control (lower = inhibition) of 28.2%. In assay [6], this compound registered a growth, % of control of 14%. Further, in assay [7], the cell viability, % of control (lower = more cytotoxic) was determined as 9.95%. Further, in assay [8], the viability (% of control) amounted to 13.1%. Further, the Potency result in [9], in [10], in [11] and in [16] was “inactive” each time.

In the case of `C[C@@H]1[C@H](C)CC[C@]2(C(=O)O)CC[C@]3(C)C(=CC[C@@H]4[C@@]5(C)CC[C@H](O)C(C)(C)[C@H]5CC[C@]43C)[C@@H]12`, in [3], the parasite growth, % of DMSO control was 4.81% [at 57.5 µM]. In addition, in assay [4], the parasite growth remaining, % of DMSO control (lower = more inhibition) was 55.6% [at 57.5 µM]. Further, the parasite growth, % of control (lower = inhibition) in assay [5] was 8% [at 57.5 µM]. Moreover, in assay [7], the cell viability, % of control (lower = more cytotoxic) is 41.3% [at 92.2 µM]. Also, the viability (% of control) in [8] is 29% [at 92.2 µM]. In addition, the Potency result in assay [9] and in [10] was “inactive” in each case. Also, the Potency is 2.7 µM (active) in assay [11], 5.4 µM (active) in assay [12] and 1.52 µM (active) in [13].
